Source: PubChem BioAssay (National Center for Advancing Translational Sciences (NCATS))
Shown are actives, neighbours in structure and some others; about 21% of the full set was active somewhere.
Pf growth 96h: P. falciparum growth inhibition at 96 hour, primary screen for plastid delayed-death inhibitors; AID 504834; Potency, µM (series often up to 28.7 µM), inactives show at the top dose activity change, negative = inhibition, most hits filed as inhibitors; 320,000 tested, 6.9% active; P. falciparum luciferase reporter growth, 96 h; also: potency is read from the fitted curve at half-maximal effect; % is scaled to controls: 0 for no effect and ±100 for the full control effect
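Compounds incubated with erythrocytes infected by luciferase-expressing P. falciparum (2% hematocrit, 0.05% parasitemia final) for 96 hours, 37 C in 5% CO2. Growth inhibition scored as decreased luciferase luminescence.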
Cycloheximide cs: affects cycloheximide protein synthesis inhibition readout, counter-screen; max response, %; cell reporter, cycloheximide protein synthesis inhibition counterscreen; 300,000 tested, 12% active; in the data active = max response mostly above about 13%, no sharp cut-off; inactive = mostly below about 14%; also: read at 38.3 µM for the half of the compounds with a filed dose; 0% is about no effect
Pf growth 48h: P. falciparum growth inhibition at 48 hours (one generation) | P. falciparum luciferase growth in erythrocytes, 48 h | Potency, µM (doses to about 28.7 µM), inactives show top-dose activity change, negative = inhibition, hits mostly inhibitors | 310,000 tested, 5.9% active; also: potency is read from the fitted curve at half-maximal effect; % is scaled to controls: 0 for no effect and ±100 for the full control effect
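Firefly luciferase activity from engineered P. falciparum reports growth; inhibitors lower the luminescent signal. Cultures contained 2% hematocrit erythrocytes at 0.1% final parasitemia.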
Shiga inhibitor: inhibitors of Shiga toxin in Vero cells; Vero cells, Shiga toxin protein synthesis inhibition reporter; inhibition, % at 38.7 µM; 290,000 tested, 9.2% active; in the data active = inhibition mostly above about 28%, no sharp cut-off; inactive = mostly below about 43%; also: 0% is about no effect
HCV inhibitor: HCV inhibition; Huh7.5.1 HCVcc-Cre infection, luciferase reporter, 44 h; Potency, µM (top dose mostly 41.8 µM), without a hit: at the top dose activity change, negative = inhibition, actives largely listed as inhibitors; 340,000 tested, 3.4% active; AID 651820; also: potency is read from the fitted curve at half-maximal effect; % is scaled to controls: 0 for no effect and ±100 for the full control effect
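Infectious HCV cell culture screen: compound-treated cells (1,000/well, pre-plated 4 h) are infected with HCVcc-Cre at roughly 0.5 moi and grown 44 h. Infection is quantified by luciferase signal after 15 min substrate incubation at room temperature.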
HCMV inh: blocks human cytomegalovirus replication. HFF cells, HCMV-luciferase reporter, 72 h; active compounds read low. activity change, negative = inhibition, % at 57.5 µM. 410,000 tested, 4.5% active. AID 1259415; in the data active = activity change below about -60%; inconclusive = no clear call, values can overlap the other calls; inactive = above about -39%; also: % is scaled to controls: 0 for no effect and ±100 for the full control effect
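Inhibition of viral replication was scored as loss of reporter luminescence in HFFs infected with HCMV-luciferase (MOI 1 PFU/cell) for 72 h; compounds tested at 2 doses, normalized to buffer and Salinomycin controls.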
Numbers without * were called inactive; ? = inconclusive; . = no result shown; + = active, no number; [ ] = dose if it differs, or a comment. Unless noted, calls follow the shape of the dose curve; as a rule, active = well fitted inhibition curve with a large enough effect; inconclusive = small, poorly fitted or top-dose-only effect, or another doubt; inactive = no such curve, though single readings can be large or run the other way.

SMILES	Pf growth 96h	Cycloheximide cs	Pf growth 48h	Shiga inhibitor	HCV inhibitor	HCMV inh
O=C(CNC(=O)c1ccc(Cl)cc1Cl)OCC(=O)c1ccc2c(c1)OCCO2	39%	31*	.	73*	9%	-18
NC(N)=NC1=NC(=O)C(Cc2ccccc2)S1 (stereo not drawn)	?	19*	0%	-2	2%	-36
CN(C)c1ccc(NC(=O)Nc2ccc3c(c2)c(=O)n(C)n3Cc2ccc(Cl)cc2)cc1	.	.	.	.	.	-88*
O=c1[nH]c(C2CCN(S(=O)(=O)c3ccc(C(F)(F)F)cc3)CC2)nc2c1nnn2Cc1ccc(F)cc1	38%	-2	12µM*	-8	-20%	-1
CCN(c1ccc(OC)cc1)S(=O)(=O)c1ccc2[nH]c3c(c2c1)CCCCC3	.	.	.	.	.	-23
CSc1nnc(-c2cnccn2)n1CCCN1CCCC1=O	7.4µM*	-4	0%	3	7%	60
COc1ccc(N=Nc2c(C)[nH][nH]c2=O)cc1	?	35*	96%	103*	-6%	12
Cc1ccc(/C=N/Nc2ccnc3cc(Cl)ccc23)c(C)c1	?	-3	0.21µM*	-3	10µM*	-76*
COc1ccc(CN(C)C(=O)c2ccc(COc3ccccc3)cc2)c(OC)c1	?	-1	?	2	?	-39
O=C(CSc1nnc(-c2cccnc2)o1)Nc1ccc(F)cc1	.	.	.	.	.	-76*
CCOc1ccc(N(C(=O)c2cnsn2)C(C(=O)NC2CCCCC2)c2ccncc2)cc1 (stereo not drawn)	1.2µM*	2	?	-6	-4%	-9
COc1ccccc1-c1c(NC(=O)c2ccco2)n(C)c2ccccc2c1=O	-2%	18*	-2%	36*	10%	-28
CCc1nc2nc(C)cc(Nc3ccc(Br)cc3F)n2n1	.	.	.	.	.	-25
COc1ccc(/C(C)=N/Nc2nc(C)cc(-c3ccccc3)n2)cc1	.	.	.	.	10µM*	-94*
CN(C)c1ccc(-c2[nH][nH]c(=O)c2NC(=O)c2ccc3ccccc3n2)cc1	.	.	.	.	.	-63*
CNC(=S)N1N=C(c2ccccc2)CC1c1ccc(OC)c(OC)c1 (stereo not drawn)	-14%	-2	-18%	-10	0%	14
CN(CC1CCCO1)S(=O)(=O)c1ccc(C(=O)Nc2nccs2)cc1 (stereo not drawn)	?	24*	?	22*	-11%	6
O=C(Nc1cccc2cccnc12)c1ccc(Cl)cc1	34%	37*	111%	45*	-4%	103
Cc1cc(Cn2nc(-c3ccccc3)cc2C(=O)NCc2cccc(Br)c2)on1	?	.	?	.	5.6µM*	41
C#Cc1ccc(CN2CCC(C(=O)Nc3ccc(Oc4ccccc4)nc3)CC2)cc1	2.3µM*	-1	?	-2	4.5µM*	+
O=C(NC1CCCC1)c1ccc(Cl)c(S(=O)(=O)N2CCCCC2)c1	45%	-4	?	-4	35µM*	-40
O=[N+]([O-])c1cc(Cl)c(O)c2ncccc12	10%	24	-6%	23	-15%	-98*
CC(=O)Nc1ccc(OCc2ccc(S(=O)(=O)Cc3ccccc3)cc2)cc1	?	-3	13%	3	6%	55
COC(=O)CN1C(=O)[C@H]2[C@@H](c3ccc(C)o3)N3C(=O)CN(Cc4ccccc4)C(=O)[C@@]3(C)[C@H]2C1=O	48%	6	17%	3	13%	-83*
COc1ccc(-c2c(C)c3ccc(O)c(CN4CCCCC4C)c3oc2=O)cc1OC (stereo not drawn)	.	.	.	.	.	3
SMILES	Pf growth 96h	Cycloheximide cs	Pf growth 48h	Shiga inhibitor	HCV inhibitor	HCMV inh
COCCNC(=O)C(=O)Nc1ccc(Cl)cc1C	?	32*	68%	54*	-18%	9
O=C(NNC(=S)Nc1ccc(Cl)cc1Cl)c1ccc(N2CCOCC2)c([N+](=O)[O-])c1	?	1	22%	-11	30%	-19
COc1ccc(-n2cc(C(=O)NC(C)c3ccccc3)c3ccccc3c2=O)cc1 (stereo not drawn)	.	.	.	.	.	18
CCOC(=O)N1CCC(NC(=O)c2ccc3c(c2)ncn3C2CCCC2)CC1	120%	10	?	-5	-1%	-68*
CC(=O)NC(=S)Nc1ccc2oc(-c3cc(F)c(F)cc3Cl)nc2c1	176%	24*	171%	53	8%	12
COC(=O)/C(=C/Nc1cccc2ccccc12)[N+](=O)[O-]	-13%	28*	.	53*	-13%	21
O=C(NCc1ccc(Cl)cc1)C1CCC(=O)N(C2CCCCCC2)C1 (stereo not drawn)	39%	2	-2%	-11	17%	9
CN(CC(=O)N1CCN(Cc2ccccc2)CC1)S(=O)(=O)c1ccc(Br)cc1	31%	8	?	-15	?	?
O=C(c1ccc2c(c1)OCO2)N1CCC2(CC1)Oc1ccc(F)cc1C(=O)C21CC(c2ccccc2)=NO1 (stereo not drawn)	?	-3	13µM*	-7	-18%	-24
CC1CCCCN1C(=O)COC(=O)C1CCN(S(=O)(=O)c2ccc3c(c2)OCCO3)CC1 (stereo not drawn)	2%	.	-4%	.	16%	-25
CC(C)CC1(C)N=C(c2ccccc2)C(=S)N1 (stereo not drawn)	3%	4	?	3	18%	5
COc1ccc(CCNC(=O)c2nnn(-c3cccc(C)c3)c2N)cc1OC	.	1	-24%	-6	?	-14
COCCCNC(=O)C[C@H]1C[C@H](C(=O)N(C(C)C)C(C)C)[C@@]2(C)c3[nH]c4cc(CCC(=O)N(C)C)ccc4c3CCN2C1=O	.	.	.	.	?	-7
CCN(CC)S(=O)(=O)c1ccc2c(c1)N(CC(=O)N1CCN(c3ccc(F)cc3)CC1)C(=O)CO2	?	.	?	.	.	12
C[C@H](CO)N1C[C@H](C)[C@@H](CN(C)C(=O)Nc2ccc(C(F)(F)F)cc2)Oc2ccc(NC(=O)CCC(F)(F)F)cc2C1=O	.	.	.	.	-32%	4
COc1ccc(C2(c3ccc(OC)cc3)NC(=O)N(CC(=O)N(C)C3CCC(C)CC3)C2=O)cc1 (stereo not drawn)	?	.	10µM*	.	?	-16
O=C(CSc1nc2ccccc2c(=O)n1Cc1ccco1)NCc1ccco1	-3%	21	?	18	10µM*	4
CCCc1[nH]n(-c2ccc([N+](=O)[O-])cc2)c(=O)c1C(C)=NCc1ccncc1	-3%	-1	0%	41	?	?
CC(=O)c1cccc(NC(=O)c2ccc(N(C)S(=O)(=O)c3ccc(C)cc3)cc2)c1	8.3µM*	-2	?	-22	?	-29
COc1cc(C2Nc3ccccc3C(=O)N2c2ccc(Cl)cc2)c(Cl)cc1OCC(=O)O (stereo not drawn)	241%	54*	192%	71*	18%	158
COc1ccc(C(C(=O)Nc2ccc(F)cc2)N(C(=O)Cn2nnc3ccccc32)C2CC2)cc1 (stereo not drawn)	?	-1	5.9µM*	-2	?	-12
CCN(CC)C(=O)c1ccc(NS(=O)(=O)c2ccc3[nH]c(=O)[nH]c3c2)cc1	8.3µM*	-1	12µM*	-12	.	-35
Cc1ccccc1-c1cc2nc(NCc3ccccc3)n(C)c(=O)c2s1	.	.	.	.	.	11
